A short description of assay [1]: optical density shifts of acrAB sulA E. coli – strain DRC41, OD650, 48 h, E. coli filamentation inducer project, primary screen (AID 1152).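 Also: E. coli MC1000 strain DRC41 lacking acrAB efflux pump and sulA.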 To be noted: higher = more signal, called active from +8 up or from −8 down.
A short description of assay [2]: probe aLefty1 binding on compound microarray – biochemical, small-molecule microarray, 635/667 nm fluorescence, primary screen (AID 1153).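 Also: score merges spot fluorescence with signal-to-noise ratio from the scanned slide images.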 To be noted: higher = more signal.
Assay [3] is described as follows: plasmodial surface anion channel blockers, osmotic lysis – cell-based, P. falciparum Indochina, OD700, 1 h, primary screen (AID 1154). To be noted: P. falciparum Indochina infected RBC osmotic lysis, higher = more signal, called active from +8 up or from −8 down.
A short description of assay [4]: plasmodial surface anion channel blockers, osmotic lysis – cell-based, P. falciparum Indochina, OD700, 2 h, primary screen (AID 1155).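 Also: lysis reports solute entry through the parasite surface anion channel PSAC.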 To be noted: P. falciparum Indochina infected erythrocytes, higher = more signal, called active from +8 up or from −8 down.
Assay [5] is described as follows: changes in parasitized red cell lysis, either direction – P. falciparum Indochina, OD700, 3 h, PSAC antagonist project, primary screen (AID 1156). To be noted: P. falciparum-infected erythrocytes, osmotic lysis, higher = more signal, called active from +8 up or from −8 down.
Assay [6] can be described thus: plasmodial surface anion channel blockers, osmotic lysis – cell-based, P. falciparum Indochina, OD700, 18 h, primary screen (AID 1157). Particulars: P. falciparum Indochina infected erythrocytes, osmotic lysis OD700, 18 h; higher = more signal, called active from +8 up or from −8 down.
Assay [7] is described as follows: S6 kinase pathway phospho-S6 level changes – cell-based, A549, cytoblot, luminescence, serum-stimulated, primary screen (AID 1158).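 Also: serum-stimulated A549 lung adenocarcinoma cells; signal is phosphorylated S6 detected by cytoblot immunostaining with HRP secondary.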 Particulars: 5 h, higher = more signal.
Assay [8] concerns the target NADPH oxidase 2 (Homo sapiens) (UniProt P04839). Briefly: compounds shifting NOX2 Amplex Red fluorescence – cell-based, HEK293-NOX2, PMA-stimulated, NOX inhibitor project, primary screen (AID 1159). Also: test concentration not given here. To be noted: 45 min, higher = more signal, called active from +8 up or from −8 down.
Assay [9] deals with NADPH oxidase 4 (Homo sapiens) (UniProt Q9NPH5). Nature of the assay: compounds shifting NOX4 Amplex Red fluorescence – cell-based, HEK293-NOX4, tetracycline-induced, NOX inhibitor project, primary screen (AID 1160). To be noted: HEK293-NOX4, Amplex Red H2O2 fluorescence, 45 min; higher = more signal, called active from +8 up or from −8 down.
Sequence of NADPH oxidase 4 (Homo sapiens) (Q9NPH5 whole entry, looked up): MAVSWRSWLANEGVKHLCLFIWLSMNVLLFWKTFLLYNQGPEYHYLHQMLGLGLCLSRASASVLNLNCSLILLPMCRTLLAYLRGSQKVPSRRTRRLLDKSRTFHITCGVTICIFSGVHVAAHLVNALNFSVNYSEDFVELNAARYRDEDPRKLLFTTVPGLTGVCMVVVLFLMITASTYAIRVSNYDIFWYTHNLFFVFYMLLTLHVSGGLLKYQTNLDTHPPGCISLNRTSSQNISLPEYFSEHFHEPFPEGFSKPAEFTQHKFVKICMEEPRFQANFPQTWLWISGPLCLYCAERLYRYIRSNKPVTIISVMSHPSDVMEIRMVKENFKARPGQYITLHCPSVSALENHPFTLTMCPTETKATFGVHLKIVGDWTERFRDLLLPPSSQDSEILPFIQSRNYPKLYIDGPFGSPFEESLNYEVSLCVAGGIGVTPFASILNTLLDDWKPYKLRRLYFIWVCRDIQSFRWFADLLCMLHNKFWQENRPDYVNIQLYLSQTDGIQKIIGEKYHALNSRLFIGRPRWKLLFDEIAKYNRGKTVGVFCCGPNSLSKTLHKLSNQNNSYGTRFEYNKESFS
Assay [10] deals with NADPH oxidase 5 (Homo sapiens) (UniProt Q96PH1). Nature of the assay: compounds shifting NOX5 Amplex Red fluorescence – cell-based, HEK293-NOX5, NOX inhibitor project, primary screen (AID 1161). To be noted: HEK293-NOX5, ionomycin, 45 min, higher = more signal.
Sequence of NADPH oxidase 5 (Homo sapiens) (Q96PH1 whole entry, looked up): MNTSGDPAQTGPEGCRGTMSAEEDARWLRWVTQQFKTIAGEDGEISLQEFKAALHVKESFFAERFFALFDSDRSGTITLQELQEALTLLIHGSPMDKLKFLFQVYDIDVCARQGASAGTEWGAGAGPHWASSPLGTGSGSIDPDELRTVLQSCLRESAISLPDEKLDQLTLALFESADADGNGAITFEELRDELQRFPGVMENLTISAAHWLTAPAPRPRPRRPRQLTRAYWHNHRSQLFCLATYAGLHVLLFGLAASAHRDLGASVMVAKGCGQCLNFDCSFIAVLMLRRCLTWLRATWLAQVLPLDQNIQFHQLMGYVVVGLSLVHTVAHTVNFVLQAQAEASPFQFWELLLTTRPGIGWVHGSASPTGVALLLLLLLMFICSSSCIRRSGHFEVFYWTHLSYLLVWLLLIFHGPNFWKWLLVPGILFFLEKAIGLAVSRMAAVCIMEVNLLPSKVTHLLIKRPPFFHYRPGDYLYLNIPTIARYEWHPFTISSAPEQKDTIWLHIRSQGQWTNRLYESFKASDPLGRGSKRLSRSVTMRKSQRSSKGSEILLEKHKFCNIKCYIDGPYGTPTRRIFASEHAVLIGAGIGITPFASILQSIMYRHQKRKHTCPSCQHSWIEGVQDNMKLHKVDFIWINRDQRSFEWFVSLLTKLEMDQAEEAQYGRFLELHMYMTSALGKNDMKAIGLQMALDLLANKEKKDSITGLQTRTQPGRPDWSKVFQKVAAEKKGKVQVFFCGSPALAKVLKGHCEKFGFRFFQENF
A short description of assay [11]: compound effects on lung adenocarcinoma cell viability – A549, calcein-AM fluorescence, 48 h, basal, profiling panel (AID 1162). Also: test concentration not given here. To be noted: higher = more signal.
Assay [12] in a line: compound effects on differentiated 3T3-L1 adipocyte viability – cell-based, 3T3-L1 adipocytes, calcein-AM fluorescence, 48 h, basal, profiling panel (AID 1163). Also: test concentration not given here. Particulars: 3T3-L1 adipocytes viability, higher = more signal.
Assay [13] is described as follows: compound effects on hepatocellular carcinoma cell viability – HepG2, calcein-AM fluorescence, 48 h, basal, profiling panel (AID 1164). Also: test concentration not given here. Particulars: higher = more signal.
Assay [14] can be described thus: compound effects on multiple myeloma cell viability – MM1S, calcein-AM fluorescence, 48 h, basal, profiling panel (AID 1165).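 Also: viability of MM1S multiple myeloma cells under basal unstimulated conditions; test concentration not given here.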 Particulars: higher = more signal.
Assay [15] in a line: calcein-AM signal in unstimulated myeloma cells – cell-based, calcein-AM fluorescence, 48 h, PK04 Diversity Set, profiling panel (AID 1166).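 Also: cells grown under basal conditions without added stimulus; test concentration not given here.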 To be noted: RPMI8226 myeloma viability, higher = more signal.
A short description of assay [16]: JC-1 mitochondrial signal, unstimulated HepG2 cells – cell-based, JC-1 fluorescence, 24 h, 100 nL compound, profiling panel (AID 1167). Also: test concentration not given here. To be noted: HepG2 mitochondrial potential, higher = more signal.
Assay [17] in a line: JC-1 mitochondrial signal, unstimulated adipocytes – cell-based, JC-1 fluorescence, 3T3-L1 adipocytes, 24 h, 100 nL compound, profiling panel (AID 1168). Also: test concentration not given here. To be noted: JC-1 mitochondrial fluorescence, higher = more signal, called active from +8 up or from −8 down.
Assay [18] in a line: JC-1 mitochondrial signal, unstimulated myeloma cells – cell-based, JC-1 fluorescence, RPMI8226, 24 h, 100 nL compound, profiling panel (AID 1169). Also: test concentration not given here. Particulars: JC-1 mitochondrial potential fluorescence, higher = more signal.
A short description of assay [19]: JC-1 mitochondrial signal, unstimulated MM1S myeloma – cell-based, JC-1 fluorescence, 24 h, 100 nL compound, profiling panel (AID 1170). Also: test concentration not given here. To be noted: MM1S mitochondrial potential, higher = more signal.
A short description of assay [20]: resazurin metabolic signal in A549 cells – cell-based, resazurin fluorescence, 24 h, PK04 Diversity Set, profiling panel (AID 1171). Also: test concentration not given here. Particulars: A549 viability, higher = more signal, called active from +8 up or from −8 down.

Active and inactive are the calls of the source.

Sequence of NADPH oxidase 2 (Homo sapiens) (P04839 whole entry, looked up): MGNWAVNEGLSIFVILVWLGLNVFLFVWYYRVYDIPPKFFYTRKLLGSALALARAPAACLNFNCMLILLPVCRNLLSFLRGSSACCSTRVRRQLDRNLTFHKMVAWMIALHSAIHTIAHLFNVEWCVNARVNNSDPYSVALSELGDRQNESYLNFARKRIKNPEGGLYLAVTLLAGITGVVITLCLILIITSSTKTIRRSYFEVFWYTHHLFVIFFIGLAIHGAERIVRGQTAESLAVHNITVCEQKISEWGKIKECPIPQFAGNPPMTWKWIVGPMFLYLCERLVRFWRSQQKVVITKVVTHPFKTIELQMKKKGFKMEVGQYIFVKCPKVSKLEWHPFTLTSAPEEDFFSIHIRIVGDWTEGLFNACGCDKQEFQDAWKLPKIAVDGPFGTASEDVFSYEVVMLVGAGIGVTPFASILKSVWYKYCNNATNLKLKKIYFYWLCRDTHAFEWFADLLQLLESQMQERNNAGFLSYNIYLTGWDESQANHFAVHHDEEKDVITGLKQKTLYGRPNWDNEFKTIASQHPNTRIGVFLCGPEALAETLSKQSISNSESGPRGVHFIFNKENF

On to `Cc1ccc(S[C@]2(C(=O)NCC(F)(F)F)CC(=O)N(Cc3ccccc3Cl)[C@@H]2c2ccc(CO)cc2I)cc1`, for which the z-score in assay [1] is 0.973 (inactive); in assay [3], 5.02 (inactive); in assay [4], 0.898 (inactive); in assay [5] it was 0.276 (inactive); in assay [6], 0.524 (inactive); in assay [7], -0.35. For the same molecule, the z-score in assay [8] is 0.861 (inactive); in [9], -1.67 (inactive); in [10], 0.799; in [11], -1.08; in [12], -0.798; in assay [13], 0.995. Besides, the z-score in [14] is -2.24; in [15], -2.67; in assay [16], 0.627; in [17], -0.541 (inactive); in assay [18], -0.566; in assay [19], -1.18. Moreover, the z-score in [20] is 0.318 (inactive). In [2], this molecule came in with a composite z-score of 0.051.

On to `CC(=O)OC[C@H]1O[C@H](CCON=C(C)CCC(=O)OC[C@H]2O[C@H](C#Cc3ccccc3)C=C[C@@H]2Oc2ccc(C)cc2)C=C[C@@H]1OC(C)=O`, for which the z-score is 0.604 (inactive) in [1]; 8.85 (active) in [3]; 1.43 (inactive) in assay [4]; 1.02 (inactive) in [5]; 0.931 (inactive) in [6]; -0.987 in assay [7]. In addition, the z-score in assay [8] is -0.772 (inactive); in assay [9], 0.384 (inactive); in assay [10], -1.64; in assay [11] it was -0.572; in [12] it was 0.442; in [13], 0.229. The z-score was -2.77 in [14]; -2.73 in [15]; -0.797 in assay [16]; -0.942 (inactive) in [17]; -0.199 in [18]; -0.738 in assay [19]. The z-score in assay [20] was 0.016 (inactive). Also, the composite z-score in assay [2] was 0.28.

As for `C[C@@H]1C=CCC(=O)OC[C@H](C)C(=O)N[C@@H](C)C(=O)OC1`, the z-score in assay [1] was 0.811 (inactive); in assay [3], 0.378 (inactive); in [4], 0.371 (inactive); in [5] it was 0.623 (inactive); in assay [6], 0.342 (inactive); in assay [7], -0.276. The z-score was -0.727 (inactive) in assay [8]; 0.527 (inactive) in assay [9]; 0.619 in assay [10]; 0.195 in assay [11]; -0.112 in assay [12]; -0.532 in [13]. For the same molecule, the z-score was -0.131 in [14]; -0.275 in assay [15]; 0.391 in assay [16]; -0.871 (inactive) in assay [17]; -0.0436 in assay [18]; -1.26 in [19]. Also, the z-score in assay [20] was 0.156 (inactive). Moreover, in assay [2], the composite z-score is -0.0104.

Turning to `O=C1[C@H]2[C@H]3[C@H](O)[C@H](O)CC(=NO[C@@H]4O[C@H](CO)[C@@H](O)[C@H](O)[C@H]4O)[C@H]3CC[C@H]2C(=O)N1C1CCCCC1`, the z-score in assay [1] is -0.094 (inactive); in [3] it was 3.65 (inactive); in assay [4] it was -0.0811 (inactive); in assay [5] it was -0.284 (inactive); in [6], -0.136 (inactive); in assay [7], 0.561. Also, the z-score in [8] was -0.717 (inactive); in assay [9], 1.15 (inactive); in [10], 0.329; in assay [11], -0.649; in assay [12] it was 0.034; in assay [13], -0.627. Moreover, the z-score in assay [14] was 0.206; in [15], 0.115; in [16] it was -0.871; in [17] it was -1.53 (inactive); in assay [18] it was 0.368; in assay [19], -0.11. The z-score in [20] is 0.302 (inactive). The composite z-score in [2] was -0.0046.

The record behind these values is PubChem BioAssay.
